BH1578 lux ind – inducers of Vibrio cholerae quorum light production without autoinducers, primary screen, BH1578 luxS cqsA deficient, single point | activation, % at 18.7 µM | V. cholerae BH1578 lux reporter, luminescence, 6 h | hit rate 0.16% among 350,000; in the data active = activation mostly above about 9.7%, no sharp cut-off
FadD28 binding – inhibitors of FadD28 bisubstrate probe binding, primary screen, biochemical, fluorescence polarization, single point | inhibition, % at 12.5 µM | hit rate 0.22% among 360,000 | AID 588549, 2011; in the data active = inhibition above about 8.5%, passing the limit was not always enough
PrP UTR inh – inhibition of PrP 5' UTR reporter expression | cell-based PrP 5' UTR mRNA reporter, plate reader | inhibition, % (concentration not given with the values) | hit rate 0.35% among 340,000; in the data active = inhibition above about 52%; note: 0 = median of the neutral control wells
PriA SSB inh – inhibitors of Klebsiella pneumoniae PriA binding to SSB C-terminal tail, primary screen, biochemical, AlphaScreen. PriA–SSB C-terminal tail interaction (Klebsiella pneumoniae). AlphaScreen SSBct-PriA binding, biotinylated peptide. inhibition, % at 33 µM. hit rate 0.6% among 430,000; in the data active = inhibition mostly above about 37%, no sharp cut-off; inactive = mostly below about 20%;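 note: plate controls were negative control peptide for no effect and reference peptide for full effect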
PrPC surface inh – inhibitors of human cell surface prion protein PrPC, primary screen, cell-based, TR-FRET | AID 720596, 2013 | hit rate 0.43% among 370,000 | Major prion protein (Homo sapiens), P04156 | inhibition, % at 13.8 µM | TR-FRET read-out; in the data active = inhibition above about 24%; note: 0% = median of the test wells and 100% = reference compound wells
PrPC TRFRET cf – confirmation of inhibitors of cell surface human prion protein, confirmation, cell-based, TR-FRET | shares compounds with PrPC surface inh | cell surface PrPC level | inhibition, % at 13.8 µM | hit rate 65% among 1,500; in the data active = inhibition above about 25%
LD9 tox – cytotoxicity in LD9 cells, cytotoxicity control for cell surface PrPc inhibitor project, cell-based, luminescence, high throughput; shares compounds with PrPC surface inh; luminescence viability; inhibition, % at 13.8 µM; hit rate 29% among 1,500; in the data active = inhibition above about 9.5%
Active calls of the source: *; i = inactive; nt = not tested or not shown. The list is not random: actives were taken first. Their share in the collection is about 1.4%.

SMILES	BH1578 lux ind	FadD28 binding	PrP UTR inh	PriA SSB inh	PrPC surface inh	PrPC TRFRET cf	LD9 tox
COc1cc(C(=O)Nc2ccncc2)cc(OC)c1OC	-1	-3	-26	4	6	nt	nt
COc1ccccc1NC(=O)CN1CCN(c2ccccc2OC)CC1	i	1	0	-1	-1	nt	nt
COc1ccc(NC(=O)Nc2ccc(Cc3ccncc3)cc2)c(OC)c1	i	-3	-11	11	26*	21	-6
CCN1/C(=C/C=C/c2oc3ccc(-c4ccccc4)cc3[n+]2CC)Oc2ccc(-c3ccccc3)cc21	1	95*	11	0	43*	56*	64*
CO[C@@H](CNC(=O)NCc1cccs1)c1ccccc1Cl	nt	nt	nt	-13	nt	nt	nt
Cc1cccc(NC(=O)c2cc(S(=O)(=O)N3CCc4ccccc43)cn2C)c1C	i	0	-13	-7	44*	14	-7
CCOc1ccc(C2C(C#N)=C(N)SC(N)=C2C#N)cc1OCC	0	-2	-9	-1	27*	72*	1
CCN1/C(=C/C=C/c2sc3ccccc3[n+]2CC)Sc2ccccc21	-3	-4	17	nt	nt	nt	nt
COC(CNC(=O)C1COc2ccccc2O1)c1ccc(Cl)s1 (stereo unspecified)	nt	nt	nt	-13	nt	nt	nt
